Assay results: ChEMBL document CHEMBL1961873, “Compounds: GSK PKIS; Assays: Nanosyn kinase panel” (2012)

Key:
[1] = biological target: Serine/threonine-protein kinase MARK2 (Homo sapiens) (UniProt Q7KZI7); conditions: at 1 µM
[2] = biological target: PAS domain-containing serine/threonine-protein kinase (Homo sapiens) (UniProt Q96RG2); conditions: at 0.1 µM
[3] = biological target: PAS domain-containing serine/threonine-protein kinase (Homo sapiens) (UniProt Q96RG2); conditions: at 1 µM
[4] = biological target: Phosphorylase b kinase gamma catalytic chain, skeletal muscle/heart isoform (Homo sapiens) (UniProt Q16816); conditions: at 0.1 µM
[5] = biological target: Phosphorylase b kinase gamma catalytic chain, skeletal muscle/heart isoform (Homo sapiens) (UniProt Q16816); conditions: at 1 µM
[6] = biological target: T1, Phosphorylase b kinase gamma catalytic chain, liver/testis isoform (Homo sapiens) (UniProt P15735); conditions: at 0.1 µM
T1 sequence (whole entry): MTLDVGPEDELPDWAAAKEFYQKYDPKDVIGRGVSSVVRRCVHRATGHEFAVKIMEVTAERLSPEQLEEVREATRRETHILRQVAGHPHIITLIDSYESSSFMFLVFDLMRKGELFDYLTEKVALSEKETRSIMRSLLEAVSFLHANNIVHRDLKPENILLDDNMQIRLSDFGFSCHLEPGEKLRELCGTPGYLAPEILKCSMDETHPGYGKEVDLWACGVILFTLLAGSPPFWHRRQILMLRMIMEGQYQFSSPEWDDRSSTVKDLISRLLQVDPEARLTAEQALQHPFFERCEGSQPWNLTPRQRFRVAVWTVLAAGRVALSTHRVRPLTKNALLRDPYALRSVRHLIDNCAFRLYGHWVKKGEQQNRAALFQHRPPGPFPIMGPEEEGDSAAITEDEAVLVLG

[7] = biological target: T1, Phosphorylase b kinase gamma catalytic chain, liver/testis isoform (Homo sapiens); conditions: at 1 µM
[8] = biological target: Serine/threonine-protein kinase pim-1 (Homo sapiens) (UniProt P11309); conditions: at 0.1 µM
[9] = biological target: Serine/threonine-protein kinase pim-1 (Homo sapiens) (UniProt P11309); conditions: at 1 µM
[10] = biological target: Serine/threonine-protein kinase pim-2 (Homo sapiens) (UniProt Q9P1W9); conditions: at 0.1 µM
[11] = biological target: Serine/threonine-protein kinase pim-2 (Homo sapiens) (UniProt Q9P1W9); conditions: at 1 µM
[12] = biological target: Serine/threonine-protein kinase pim-3 (Homo sapiens) (UniProt Q86V86); conditions: at 0.1 µM
[13] = biological target: Serine/threonine-protein kinase pim-3 (Homo sapiens) (UniProt Q86V86); conditions: at 1 µM
[14] = biological target: T2, MAP kinase-activated protein kinase 5 (Homo sapiens) (UniProt Q8IW41); conditions: at 0.1 µM
T2 sequence (whole entry): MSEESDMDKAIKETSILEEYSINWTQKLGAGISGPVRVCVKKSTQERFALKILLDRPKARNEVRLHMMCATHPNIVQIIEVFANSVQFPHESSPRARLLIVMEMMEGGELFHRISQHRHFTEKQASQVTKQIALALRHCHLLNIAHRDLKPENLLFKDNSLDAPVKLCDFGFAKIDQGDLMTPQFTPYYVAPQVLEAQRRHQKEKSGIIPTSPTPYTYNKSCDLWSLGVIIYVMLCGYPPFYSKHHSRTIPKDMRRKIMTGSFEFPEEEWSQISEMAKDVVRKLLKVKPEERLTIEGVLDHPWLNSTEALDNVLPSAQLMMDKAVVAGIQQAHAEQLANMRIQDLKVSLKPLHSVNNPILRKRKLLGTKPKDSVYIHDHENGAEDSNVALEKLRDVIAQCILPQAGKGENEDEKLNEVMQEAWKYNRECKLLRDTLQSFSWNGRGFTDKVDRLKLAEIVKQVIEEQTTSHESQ

[15] = biological target: T2, MAP kinase-activated protein kinase 5 (Homo sapiens); conditions: at 1 µM
[16] = biological target: Serine/threonine-protein kinase SIK1 (Homo sapiens) (UniProt P57059); conditions: at 0.1 µM
[17] = biological target: Serine/threonine-protein kinase SIK1 (Homo sapiens) (UniProt P57059); conditions: at 1 µM
[18] = biological target: Serine/threonine-protein kinase SIK2 (Homo sapiens) (UniProt Q9H0K1); conditions: at 0.1 µM
[19] = biological target: Serine/threonine-protein kinase SIK2 (Homo sapiens) (UniProt Q9H0K1); conditions: at 1 µM
[20] = biological target: T3, Serine/threonine-protein kinase TBK1 (Homo sapiens) (UniProt Q9UHD2); conditions: at 0.1 µM;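 also: values are the mean TBK1 inhibition, taken from the GSK PKIS screening data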
T3 sequence (whole entry): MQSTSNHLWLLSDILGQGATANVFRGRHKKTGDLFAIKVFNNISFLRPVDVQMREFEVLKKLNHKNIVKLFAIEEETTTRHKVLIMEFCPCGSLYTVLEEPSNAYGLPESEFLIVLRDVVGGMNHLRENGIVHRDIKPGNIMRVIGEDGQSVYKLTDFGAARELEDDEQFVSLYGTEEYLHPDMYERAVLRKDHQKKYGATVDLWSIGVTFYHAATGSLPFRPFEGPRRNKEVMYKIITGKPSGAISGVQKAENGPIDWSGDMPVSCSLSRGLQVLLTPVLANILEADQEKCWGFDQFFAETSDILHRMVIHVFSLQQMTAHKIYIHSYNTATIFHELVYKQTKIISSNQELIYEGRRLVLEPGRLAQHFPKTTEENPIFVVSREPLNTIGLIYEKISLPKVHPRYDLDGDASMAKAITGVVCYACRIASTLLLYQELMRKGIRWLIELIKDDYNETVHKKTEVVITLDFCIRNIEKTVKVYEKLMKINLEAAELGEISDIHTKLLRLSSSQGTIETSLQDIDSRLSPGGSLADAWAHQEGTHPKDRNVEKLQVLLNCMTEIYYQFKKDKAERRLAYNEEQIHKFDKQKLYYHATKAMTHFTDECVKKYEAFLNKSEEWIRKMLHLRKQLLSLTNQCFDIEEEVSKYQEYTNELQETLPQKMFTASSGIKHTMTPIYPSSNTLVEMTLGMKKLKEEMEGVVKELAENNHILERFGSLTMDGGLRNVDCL

Sequence of Serine/threonine-protein kinase pim-1 (Homo sapiens) (P11309 whole entry, looked up): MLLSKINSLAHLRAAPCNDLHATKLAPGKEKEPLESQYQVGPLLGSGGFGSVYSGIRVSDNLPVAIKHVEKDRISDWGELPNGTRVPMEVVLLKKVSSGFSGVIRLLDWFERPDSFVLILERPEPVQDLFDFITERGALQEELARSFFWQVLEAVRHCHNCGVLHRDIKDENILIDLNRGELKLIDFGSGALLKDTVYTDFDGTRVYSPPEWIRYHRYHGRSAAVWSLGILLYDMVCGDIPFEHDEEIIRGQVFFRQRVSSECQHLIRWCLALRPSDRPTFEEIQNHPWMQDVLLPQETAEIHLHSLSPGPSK
Sequence of Serine/threonine-protein kinase pim-2 (Homo sapiens) (Q9P1W9 whole entry, looked up): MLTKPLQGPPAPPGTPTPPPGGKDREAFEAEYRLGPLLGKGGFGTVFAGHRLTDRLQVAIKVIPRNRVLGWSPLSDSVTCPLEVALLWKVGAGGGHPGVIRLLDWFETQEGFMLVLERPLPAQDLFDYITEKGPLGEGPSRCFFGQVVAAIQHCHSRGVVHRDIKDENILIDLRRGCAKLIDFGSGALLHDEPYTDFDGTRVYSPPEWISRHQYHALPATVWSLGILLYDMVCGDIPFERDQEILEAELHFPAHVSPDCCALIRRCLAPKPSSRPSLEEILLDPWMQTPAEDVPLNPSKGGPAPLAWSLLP
Sequence of Phosphorylase b kinase gamma catalytic chain, skeletal muscle/heart isoform (Homo sapiens) (Q16816 whole entry, looked up, canonical isoform): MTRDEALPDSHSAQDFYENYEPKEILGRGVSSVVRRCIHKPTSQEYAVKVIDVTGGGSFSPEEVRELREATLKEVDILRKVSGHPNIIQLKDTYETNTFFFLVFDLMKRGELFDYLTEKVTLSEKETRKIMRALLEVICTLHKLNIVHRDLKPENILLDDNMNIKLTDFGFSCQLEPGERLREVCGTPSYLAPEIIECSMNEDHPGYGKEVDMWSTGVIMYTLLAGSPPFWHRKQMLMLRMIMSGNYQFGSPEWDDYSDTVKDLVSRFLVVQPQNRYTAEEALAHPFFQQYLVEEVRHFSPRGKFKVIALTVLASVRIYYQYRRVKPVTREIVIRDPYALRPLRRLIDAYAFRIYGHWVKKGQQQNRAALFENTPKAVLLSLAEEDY
Sequence of Serine/threonine-protein kinase SIK1 (Homo sapiens) (P57059 whole entry): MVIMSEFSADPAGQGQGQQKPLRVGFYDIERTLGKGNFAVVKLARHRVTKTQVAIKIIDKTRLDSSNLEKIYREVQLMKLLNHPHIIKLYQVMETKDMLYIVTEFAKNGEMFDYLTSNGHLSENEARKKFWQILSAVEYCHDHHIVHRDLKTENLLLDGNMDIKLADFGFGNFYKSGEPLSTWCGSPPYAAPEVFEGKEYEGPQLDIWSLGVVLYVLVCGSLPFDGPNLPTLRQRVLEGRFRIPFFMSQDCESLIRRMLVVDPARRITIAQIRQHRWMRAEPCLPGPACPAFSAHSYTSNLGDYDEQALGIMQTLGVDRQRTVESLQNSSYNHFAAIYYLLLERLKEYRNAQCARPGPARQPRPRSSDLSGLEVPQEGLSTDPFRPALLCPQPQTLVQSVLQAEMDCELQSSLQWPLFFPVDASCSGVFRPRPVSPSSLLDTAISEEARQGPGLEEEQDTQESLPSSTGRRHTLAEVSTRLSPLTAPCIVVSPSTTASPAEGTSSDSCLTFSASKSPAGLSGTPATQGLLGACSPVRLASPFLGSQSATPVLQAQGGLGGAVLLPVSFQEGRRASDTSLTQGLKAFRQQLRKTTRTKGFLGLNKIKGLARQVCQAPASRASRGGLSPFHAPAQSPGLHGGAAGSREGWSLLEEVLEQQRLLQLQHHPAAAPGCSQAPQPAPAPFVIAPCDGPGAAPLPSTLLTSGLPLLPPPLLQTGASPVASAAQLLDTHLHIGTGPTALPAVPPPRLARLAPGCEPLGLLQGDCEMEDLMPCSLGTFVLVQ
Sequence of PAS domain-containing serine/threonine-protein kinase (Homo sapiens) (Q96RG2 whole entry, the tested form may be a part, canonical isoform): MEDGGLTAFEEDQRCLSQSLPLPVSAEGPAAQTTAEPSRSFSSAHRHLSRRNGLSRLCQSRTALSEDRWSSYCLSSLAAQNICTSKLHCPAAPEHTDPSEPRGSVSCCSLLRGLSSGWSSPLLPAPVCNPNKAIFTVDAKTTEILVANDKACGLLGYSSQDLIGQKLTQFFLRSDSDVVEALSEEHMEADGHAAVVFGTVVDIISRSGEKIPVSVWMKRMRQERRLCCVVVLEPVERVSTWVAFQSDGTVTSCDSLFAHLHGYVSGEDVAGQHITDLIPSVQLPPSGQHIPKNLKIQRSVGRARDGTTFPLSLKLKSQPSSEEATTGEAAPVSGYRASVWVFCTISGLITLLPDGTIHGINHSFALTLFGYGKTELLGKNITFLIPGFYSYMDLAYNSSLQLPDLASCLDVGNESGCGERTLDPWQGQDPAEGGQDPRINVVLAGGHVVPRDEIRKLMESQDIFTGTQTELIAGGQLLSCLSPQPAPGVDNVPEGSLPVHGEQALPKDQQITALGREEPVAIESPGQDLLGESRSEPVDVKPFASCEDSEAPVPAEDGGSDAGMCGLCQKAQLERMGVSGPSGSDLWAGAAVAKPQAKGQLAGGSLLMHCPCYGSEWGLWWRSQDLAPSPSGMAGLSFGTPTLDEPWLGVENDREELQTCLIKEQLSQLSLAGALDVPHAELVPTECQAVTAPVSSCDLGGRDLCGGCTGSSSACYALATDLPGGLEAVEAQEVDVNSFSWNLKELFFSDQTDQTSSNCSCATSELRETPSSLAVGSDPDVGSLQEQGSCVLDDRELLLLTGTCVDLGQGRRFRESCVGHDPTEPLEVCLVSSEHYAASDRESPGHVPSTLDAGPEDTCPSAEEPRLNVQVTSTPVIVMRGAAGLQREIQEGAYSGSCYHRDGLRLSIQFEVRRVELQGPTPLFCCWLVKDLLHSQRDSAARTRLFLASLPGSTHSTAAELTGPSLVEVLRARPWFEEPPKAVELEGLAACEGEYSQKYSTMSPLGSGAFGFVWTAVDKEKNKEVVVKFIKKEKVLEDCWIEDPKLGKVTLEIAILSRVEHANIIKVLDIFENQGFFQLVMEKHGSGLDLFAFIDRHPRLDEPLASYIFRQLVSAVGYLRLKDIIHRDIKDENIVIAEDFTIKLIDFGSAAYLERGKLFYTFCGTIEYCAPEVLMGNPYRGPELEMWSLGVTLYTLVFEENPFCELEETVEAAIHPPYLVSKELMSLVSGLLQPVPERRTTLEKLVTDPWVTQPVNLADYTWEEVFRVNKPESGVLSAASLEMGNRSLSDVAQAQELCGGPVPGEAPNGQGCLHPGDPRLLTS
Sequence of Serine/threonine-protein kinase SIK2 (Homo sapiens) (Q9H0K1 whole entry, looked up): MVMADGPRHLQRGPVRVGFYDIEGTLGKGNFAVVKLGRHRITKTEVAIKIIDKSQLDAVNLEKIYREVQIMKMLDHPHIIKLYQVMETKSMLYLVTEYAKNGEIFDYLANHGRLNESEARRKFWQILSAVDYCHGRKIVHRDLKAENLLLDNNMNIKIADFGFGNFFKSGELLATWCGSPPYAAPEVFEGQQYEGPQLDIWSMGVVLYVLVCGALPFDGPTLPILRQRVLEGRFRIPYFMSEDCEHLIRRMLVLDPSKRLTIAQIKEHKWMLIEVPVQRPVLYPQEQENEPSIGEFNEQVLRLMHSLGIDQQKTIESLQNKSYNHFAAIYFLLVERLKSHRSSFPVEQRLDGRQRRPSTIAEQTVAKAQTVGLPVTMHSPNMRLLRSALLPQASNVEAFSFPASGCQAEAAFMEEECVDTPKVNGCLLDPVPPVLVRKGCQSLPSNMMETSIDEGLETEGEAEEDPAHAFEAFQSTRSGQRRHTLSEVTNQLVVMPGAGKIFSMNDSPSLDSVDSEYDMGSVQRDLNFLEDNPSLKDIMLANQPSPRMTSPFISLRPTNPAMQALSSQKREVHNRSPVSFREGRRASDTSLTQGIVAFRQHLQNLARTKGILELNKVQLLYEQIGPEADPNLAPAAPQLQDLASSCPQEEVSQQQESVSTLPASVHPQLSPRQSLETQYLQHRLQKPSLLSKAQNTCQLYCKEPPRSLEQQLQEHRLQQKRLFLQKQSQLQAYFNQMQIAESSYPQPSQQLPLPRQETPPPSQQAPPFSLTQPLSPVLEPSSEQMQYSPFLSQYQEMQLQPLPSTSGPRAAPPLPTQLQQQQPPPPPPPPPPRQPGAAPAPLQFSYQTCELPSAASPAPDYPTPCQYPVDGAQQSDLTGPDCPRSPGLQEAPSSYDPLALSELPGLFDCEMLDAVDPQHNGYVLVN

| Structure (SMILES) | inhibition [1] [%] | inhibition [2] [%] | inhibition [3] [%] | inhibition [4] [%] | inhibition [5] [%] | inhibition [6] [%] | inhibition [7] [%] | inhibition [8] [%] | inhibition [9] [%] | inhibition [10] [%] | inhibition [11] [%] | inhibition [12] [%] | inhibition [13] [%] | inhibition [14] [%] | inhibition [15] [%] | inhibition [16] [%] | inhibition [17] [%] | inhibition [18] [%] | inhibition [19] [%] | inhibition [20] [%] |
| --- | --- | --- | --- | --- | --- | --- | --- | --- | --- | --- | --- | --- | --- | --- | --- | --- | --- | --- | --- | --- |
| CNC(=O)c1cncc(/C=C/c2ccccc2C)c1 | 0.45 | 0.44 | 0.95 | 4.3 | 7.61 | 6.36 | 7.42 | 0.05 | 2.22 | 0.15 | 1.06 | -0.06 | 5.04 | 1.79 | 3.16 | 10 | 39.5 | 9 | 18.5 | 2.9 |
| NS(=O)(=O)c1cccc(N/C=C2\C(=O)Nc3ccccc32)c1 | 12.6 | -0.26 | -1.04 | 7.73 | 33.3 | 5.62 | 13.4 | 0.75 | 0.73 | -0.33 | 0.69 | -0.71 | -2.38 | 1.17 | 1.53 | 5.29 | 10.8 | -0.72 | 11.3 | 3.79 |
| Cn1c(-c2nonc2N)nc2cnccc21 | 4.69 | 0.4 | -0.76 | 1.82 | 0.15 | 4.05 | 1.59 | 2.15 | 16.4 | -0.31 | 1.87 | -0.24 | 7.16 | 1.23 | 0.93 | 4.82 | 8.47 | 5.17 | -0.26 | 1.34 |
| COc1cc(Nc2ncc(-c3ccccc3)o2)cc(OC)c1 | 2.52 | -1.02 | -0.79 | 5.83 | 14.1 | 4.54 | 5.45 | 1.14 | 1.63 | 0.58 | 0.6 | 0.03 | -0.34 | 1.24 | 2.34 | 6.1 | 20.6 | 7.38 | 33.8 | 2.71 |
| COc1ccccc1-c1cc(/C=C2\C(=O)Nc3ncc(Br)cc32)cc(Br)c1O | 2.22 | -1.52 | -3.29 | 3.58 | 7.04 | 4.87 | 3.85 | 0.14 | 3.18 | 0.1 | -0.06 | -1.67 | -1.54 | 1.35 | 0.67 | 3.09 | 9.01 | 0.5 | 10.4 | 0.53 |
| CN(c1ccc(NC(=O)NCCN2CCOCC2)cc1)c1ccnc(Nc2ccc(CS(C)(=O)=O)cc2)n1 | 2.47 | 0.41 | 2.08 | 2.5 | 5.5 | 2.91 | 6.71 | 0.61 | -0.22 | 0.04 | 0.65 | 0.45 | 2 | 1.83 | 3.14 | 2.8 | 17.4 | 9.27 | 11.2 | 1.55 |
| N#Cc1cccc(Nc2ncc(-c3ccccc3)o2)c1 | -0.47 | 0.37 | 2.05 | 2.95 | 12.9 | 1.85 | 6.04 | 0.15 | 0.29 | 0.1 | 0.47 | 0.1 | 2.79 | 1.22 | 2.58 | 1.14 | 4 | 1.76 | 4.74 | 1.05 |
